# Data published in the supplement of paper PMC10037445.
# Over roughly 2,900 compounds, “NF-kB SEAP reporter activity, fold change vs agonist alone” has its median near 0.99; the highest 2% begin near 2.6. This is one part of a sample in which the highest values are shown more often than they occur.
# Columns and labels:
# RAW-Dual [1] = test: NF-kB SEAP reporter activity, fold change vs agonist alone; higher = enhanced NF-kB activity
# Summary of the method: (§1)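 Cytotoxic wells were those whose IncuCyte confluency was below 70% of agonist controls in both mask sets. The cells were RAW-Dual macrophages at 50,000 cells/well in DMEM on 384-well plates, dosed with 50 nL of library stock by pin tool, stimulated with a PRR agonist 1 h later, and kept at 37 °C, 5% CO2 for 20 hours. IRF and NF-κB reporter activity, as fold change over agonist-alone wells, came from supernatant read by QuantiLuc luminescence and QuantiBlue absorbance, respectively.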
# RAW-Dual [2] = test: NF-kB SEAP reporter activity, fold change vs agonist alone; cytotoxicity flag (confluency mask): not cytotoxic; higher = enhanced NF-kB activity
# Summary of the method: as §1
# RAW-Dual [3] = test: NF-kB SEAP reporter activity, fold change vs agonist alone; cytotoxicity flag (confluency mask): cytotoxic (confluency <70% of control); higher = enhanced NF-kB activity
# Summary of the method: as §1
# [4] = library stock concentration (final ~1000-fold dilution): 10 mM, cytotoxicity flag (confluency mask): not cytotoxic, agonist: Imiquimod (TLR7) […]
# [5] = library stock concentration (final ~1000-fold dilution): 10 mM, cytotoxicity flag (confluency mask): not cytotoxic, agonist: MPLA (TLR4) […]
# [6] = agonist: ODN 1826 (TLR9) 0.5 ug/mL
# [7] = agonist: Pam2CSK4 (TLR2/6) 0.1 ug/mL
# [8] = agonist: Pam3CSK4 (TLR2/1) 0.1 ug/mL
# [9] = library stock concentration (final ~1000-fold dilution): 2 mM, cytotoxicity flag (confluency mask): not cytotoxic, agonist: Imiquimod (TLR7) […]
# [10] = library stock concentration (final ~1000-fold dilution): 2 mM, cytotoxicity flag (confluency mask): not cytotoxic, agonist: MPLA (TLR4) […]
compound,measurement,setting,value
CC#Cc1cncc(-c2ccc3c(c2)C2(N=C(C)C(N)=N2)C2(CCC(OC)CC2)C3)c1 (stereo unspecified),NF-kB SEAP reporter activity,RAW-Dual [1]; [4],1.18
same,NF-kB SEAP reporter activity,RAW-Dual [1]; [5],1.01
CC#Cc1cncc(-c2ccc3c(c2)C2(N=C(C)C(N)=N2)C2(CCC(OC)CC2)C3)c1 (stereo unspecified) (library stock concentration (final ~1000-fold dilution): 10 mM),NF-kB SEAP reporter activity,RAW-Dual [2]; agonist: LPS (TLR4) 0.1 ug/mL,1.15
same,NF-kB SEAP reporter activity,RAW-Dual [2]; [6],0.723
same,NF-kB SEAP reporter activity,RAW-Dual [2]; [7],0.809
same,NF-kB SEAP reporter activity,RAW-Dual [2]; [8],0.972
C=CC(=O)Nc1cccc(Oc2nc(Nc3ccc(N4CCN(C)CC4)cc3OC)ncc2Cl)c1 (library stock concentration (final ~1000-fold dilution): 10 mM),NF-kB SEAP reporter activity,RAW-Dual [2]; agonist: LPS (TLR4) 0.1 ug/mL,0.915
same,NF-kB SEAP reporter activity,RAW-Dual [2]; [6],0.863
same,NF-kB SEAP reporter activity,RAW-Dual [2]; [7],0.802
same,NF-kB SEAP reporter activity,RAW-Dual [2]; [8],0.684
COc1cc(N2CCC(N3CCN(C)CC3)CC2)ccc1Nc1ncnc(Nc2ccccc2S(=O)(=O)C(C)C)n1,NF-kB SEAP reporter activity,RAW-Dual [1]; [4],0.945
same,NF-kB SEAP reporter activity,RAW-Dual [1]; [5],1.14
COc1cc(N2CCC(N3CCN(C)CC3)CC2)ccc1Nc1ncc(Cl)c(Nc2ccccc2P(C)(C)=O)n1 (library stock concentration (final ~1000-fold dilution): 2 mM),NF-kB SEAP reporter activity,RAW-Dual [2]; agonist: LPS (TLR4) 0.1 ug/mL,2.66
same,NF-kB SEAP reporter activity,RAW-Dual [2]; [6],1.27
same,NF-kB SEAP reporter activity,RAW-Dual [2]; [7],1.28
same,NF-kB SEAP reporter activity,RAW-Dual [2]; [8],1.66
Cc1cc(Nc2ncc(Cl)c(Nc3ccccc3S(=O)(=O)C(C)C)n2)c(OC(C)C)cc1C1CCNCC1 (library stock concentration (final ~1000-fold dilution): 10 mM),NF-kB SEAP reporter activity,RAW-Dual [3]; agonist: LPS (TLR4) 0.1 ug/mL,0.198
same,NF-kB SEAP reporter activity,RAW-Dual [3]; [6],0.674
same,NF-kB SEAP reporter activity,RAW-Dual [3]; [7],0.845
same,NF-kB SEAP reporter activity,RAW-Dual [3]; [8],0.455
Cc1cc(Nc2ncc(Cl)c(Nc3ccccc3S(=O)(=O)C(C)C)n2)c(OC(C)C)cc1C1CCNCC1,NF-kB SEAP reporter activity,"RAW-Dual [1]; library stock concentration (final ~1000-fold dilution): 10 mM, cytotoxicity flag (confluency mask): cytotoxic (confluency <70% of control), agonist: Imiquimod (TLR7) […]",2.07
same,NF-kB SEAP reporter activity,"RAW-Dual [1]; library stock concentration (final ~1000-fold dilution): 10 mM, cytotoxicity flag (confluency mask): cytotoxic (confluency <70% of control), agonist: MPLA (TLR4) […]",0.569
COc1cc(N2CCC(N3CCN(C)CC3)CC2)ccc1Nc1ncc(Cl)c(Nc2ccccc2S(=O)(=O)C(C)C)n1,NF-kB SEAP reporter activity,RAW-Dual [1]; [9],1.28
same,NF-kB SEAP reporter activity,RAW-Dual [1]; [10],0.939
COc1cc(N2CCC(N(C)C)CC2)ccc1Nc1ncc(Cl)c(Nc2ccccc2P(C)(C)=O)n1,NF-kB SEAP reporter activity,RAW-Dual [1]; [4],1.64
same,NF-kB SEAP reporter activity,RAW-Dual [1]; [5],2.05
COc1cc(N2CCC(N(C)C)CC2)ccc1Nc1ncc(Cl)c(Nc2ccccc2P(C)(C)=O)n1 (library stock concentration (final ~1000-fold dilution): 10 mM),NF-kB SEAP reporter activity,RAW-Dual [2]; agonist: LPS (TLR4) 0.1 ug/mL,1.87
same,NF-kB SEAP reporter activity,RAW-Dual [2]; [6],1.64
same,NF-kB SEAP reporter activity,RAW-Dual [2]; [7],1.03
same,NF-kB SEAP reporter activity,RAW-Dual [2]; [8],1.46
COc1cc(N2CCC(N3CCN(C)CC3)CC2)ccc1Nc1ncc(Cl)c(Nc2ccccc2P(C)(C)=O)n1,NF-kB SEAP reporter activity,RAW-Dual [1]; [9],1.15
same,NF-kB SEAP reporter activity,RAW-Dual [1]; [10],1.26
C=CC(=O)Nc1cccc(Oc2nc(Nc3ccc(N4CCN(C)CC4)cc3OC)ncc2Cl)c1,NF-kB SEAP reporter activity,RAW-Dual [1]; [4],0.931
same,NF-kB SEAP reporter activity,RAW-Dual [1]; [5],0.977
COc1cc(N2CCC(N3CCN(C)CC3)CC2)ccc1Nc1ncc(Cl)c(Nc2ccccc2S(=O)(=O)C(C)C)n1 (library stock concentration (final ~1000-fold dilution): 2 mM),NF-kB SEAP reporter activity,RAW-Dual [2]; agonist: LPS (TLR4) 0.1 ug/mL,1.66
same,NF-kB SEAP reporter activity,RAW-Dual [2]; [6],0.603
same,NF-kB SEAP reporter activity,RAW-Dual [2]; [7],0.757
same,NF-kB SEAP reporter activity,RAW-Dual [2]; [8],1.2
COc1cc(N2CCC(N3CCN(C)CC3)CC2)ccc1Nc1ncnc(Nc2ccccc2S(=O)(=O)C(C)C)n1 (library stock concentration (final ~1000-fold dilution): 10 mM),NF-kB SEAP reporter activity,RAW-Dual [2]; agonist: LPS (TLR4) 0.1 ug/mL,5.53
same,NF-kB SEAP reporter activity,RAW-Dual [2]; [6],0.961
same,NF-kB SEAP reporter activity,RAW-Dual [2]; [7],0.718
same,NF-kB SEAP reporter activity,RAW-Dual [2]; [8],1.04
Cl.Cl.NC1CCC(NC2CC2c2ccccc2)CC1 (stereo unspecified),NF-kB SEAP reporter activity,RAW-Dual [1]; [4],1.03
same,NF-kB SEAP reporter activity,RAW-Dual [1]; [5],1.37
Cl.Cl.NC1CCC(NC2CC2c2ccccc2)CC1 (stereo unspecified) (library stock concentration (final ~1000-fold dilution): 10 mM),NF-kB SEAP reporter activity,RAW-Dual [2]; agonist: LPS (TLR4) 0.1 ug/mL,1.25
same,NF-kB SEAP reporter activity,RAW-Dual [2]; [6],0.222
same,NF-kB SEAP reporter activity,RAW-Dual [2]; [7],0.869
same,NF-kB SEAP reporter activity,RAW-Dual [2]; [8],0.615
CC12CCC(=O)C=C1C=CC1C2CCC2(C)C1CCC21CCC(=O)O1 (stereo unspecified) (library stock concentration (final ~1000-fold dilution): 10 mM),NF-kB SEAP reporter activity,RAW-Dual [2]; agonist: LPS (TLR4) 0.1 ug/mL,0.949
same,NF-kB SEAP reporter activity,RAW-Dual [2]; [6],1.05
same,NF-kB SEAP reporter activity,RAW-Dual [2]; [7],0.849
same,NF-kB SEAP reporter activity,RAW-Dual [2]; [8],0.874
CC12CCC(=O)C=C1C=CC1C2CCC2(C)C1CCC21CCC(=O)O1 (stereo unspecified),NF-kB SEAP reporter activity,RAW-Dual [1]; [5],1.05
Cl.O=C1Cc2cc(CCN3CCN(c4nsc5ccccc45)CC3)c(Cl)cc2N1 (library stock concentration (final ~1000-fold dilution): 10 mM),NF-kB SEAP reporter activity,RAW-Dual [2]; agonist: LPS (TLR4) 0.1 ug/mL,0.912
same,NF-kB SEAP reporter activity,RAW-Dual [2]; [6],0.338
same,NF-kB SEAP reporter activity,RAW-Dual [2]; [7],0.746
same,NF-kB SEAP reporter activity,RAW-Dual [2]; [8],0.865
Cl.O=C1Cc2cc(CCN3CCN(c4nsc5ccccc45)CC3)c(Cl)cc2N1,NF-kB SEAP reporter activity,RAW-Dual [1]; [4],0.412
same,NF-kB SEAP reporter activity,RAW-Dual [1]; [5],0.73
O=C1Nc2ccc(CN3C(=O)CSC3=O)cc2/C1=C/c1cc(CN2CCOCC2)c[nH]1 (library stock concentration (final ~1000-fold dilution): 10 mM),NF-kB SEAP reporter activity,RAW-Dual [2]; agonist: LPS (TLR4) 0.1 ug/mL,1.89
same,NF-kB SEAP reporter activity,RAW-Dual [2]; [6],1.3
same,NF-kB SEAP reporter activity,RAW-Dual [2]; [7],0.605
same,NF-kB SEAP reporter activity,RAW-Dual [2]; [8],1.13
O=C1Nc2ccc(CN3C(=O)CSC3=O)cc2/C1=C/c1cc(CN2CCOCC2)c[nH]1,NF-kB SEAP reporter activity,RAW-Dual [1]; [4],1.07
same,NF-kB SEAP reporter activity,RAW-Dual [1]; [5],1.43
CCC(=O)OC(OP(=O)(CCCCc1ccccc1)CC(=O)N1CC(C2CCCCC2)CC1C(=O)O)C(C)C (stereo unspecified) (library stock concentration (final ~1000-fold dilution): 10 mM water),NF-kB SEAP reporter activity,RAW-Dual [2]; agonist: LPS (TLR4) 0.1 ug/mL,0.941
same,NF-kB SEAP reporter activity,RAW-Dual [2]; [6],1.05
same,NF-kB SEAP reporter activity,RAW-Dual [2]; [7],1.01
same,NF-kB SEAP reporter activity,RAW-Dual [2]; [8],0.946
CCC(=O)OC(OP(=O)(CCCCc1ccccc1)CC(=O)N1CC(C2CCCCC2)CC1C(=O)O)C(C)C (stereo unspecified),NF-kB SEAP reporter activity,"RAW-Dual [1]; library stock concentration (final ~1000-fold dilution): 10 mM water, cytotoxicity flag (confluency mask): not cytotoxic, agonist: Imiquimod (TLR7) […]",0.795
same,NF-kB SEAP reporter activity,"RAW-Dual [1]; library stock concentration (final ~1000-fold dilution): 10 mM water, cytotoxicity flag (confluency mask): not cytotoxic, agonist: MPLA (TLR4) […]",0.935
